This is part of a sample that, as a whole, favours compounds with a hit. Of some 83,000 tested, about 20% had one in any assay.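 Treatment: one concentration, 48 hours, 96-well format. Scoring: percent growth, with anything below 10 considered active.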 The source made the active and inactive calls.
What follows are compounds tested on SK-MEL-5 melanoma (assay: NCI-60 one-dose screen, 48 h (100 = growth as untreated, 0 = no growth, -100 = all killed)). Conditions: 10 µM unless noted.
Description: Growth inhibition of the SK-MEL-5 human tumor cell line is measured as a screen for anti-cancer activity. Cells are grown in 96 well plates and exposed to the test compound for 48 hours. Compounds are tested at a single concentration, which is 10^-5 M for most compounds. The reported endpoint is percent growth (GI% or GIPRCNT), where numbers from 0 - 100% represent growth inhibition, and numbers from -100% - 0 represent cell death. For example, a value of 40 represents 60% growth inhibition. A value of 0 means no net growth occurred over the course of the experiment. A value of -40 indicates 40% of cells at the beginning of the experiment died by the end of the experiment. A value of -100 means all cells are dead at the end of the experiment.
NCI-60 Human Tumor Cell Lines Screen was performed using the standard one-dose NCI protocol, which is described in more detail at https://dtp.cancer.gov/discovery_development/nci-60/default.htm.
Compounds with GIPRCNT values below 10 were considered active. Activity score was based on GIPRCNT using the following formula: […]
Score is 0 for GIPRCNT values of 100 or above, 50 for GIPRCNT values of 0, and 100 for GIPRCNT values of -100.

| Structure (SMILES) | growth |
| --- | --- |
| CCOC(=O)c1c(NC(=O)C2CCCCC2C(=O)O)sc2c1CCCC2 (stereo not given) | 95.1% (inactive) |
| Cc1ccc(C=C2C(Cl)=C(Cl)C(Cl)=C2Cl)cc1 | -94.4% (active) |
| COc1cc(Oc2cc(-c3cccnc3)ccc2NC(=O)Nc2ccc(F)cc2F)cc(OC)c1OC | 92.6% (inactive) |
| S=C(c1ccccc1)N1CCN(c2cccc(Cl)c2)CC1 | 95.6% (inactive) |
| Fc1ccc(-c2nnc(/C=C/c3cn(-c4ccccc4)nc3-c3ccccc3)o2)cc1 | 105% (inactive) |
| O=C(CN1CCCCC1)Sc1nnc2sc3ccccc3n12 | 99.2% (inactive) |
| C=C(C)[C@@H]1C[C@H](O)Cc2cc(Cl)cc(Cl)c2N1 | 102% (inactive) |
| N#Cc1ccc(NC(=O)Nc2ccc(Oc3ccc(NC(=O)Nc4ccc(C#N)cc4)cc3)cc2)cc1 | 31.2% (inactive) |
| O=C1/C(=C/c2ccc([N+](=O)[O-])o2)Oc2ccc(Br)cc21 | 82.5% (inactive) |
| COc1ccc(/C=N\Nc2ccc([N+](=O)[O-])cn2)cc1OC | 85.5% (inactive) |
| Cc1cc(=O)n2n1-c1ccc(Cl)cc1NC(=O)C2 | 97.5% (inactive) |
| N=C(N)/N=C(\CCc1nc2ccccc2[nH]1)c1nc2ccccc2[nH]1 | 98% (inactive) |
| O=C(c1ccccc1)c1ccco1 | 106% (inactive) |
| Cc1c(C(N)=O)sc2c1c(=O)n(Cc1ccccc1)c1nnc(SCC(=O)Nc3ccc(Cl)cc3)n21 | 51.8% (inactive) |
| CC(C)[C@]12O[C@H]1[C@@H]1O[C@]13[C@]1(O[C@H]1C[C@H]1C4=C(CC[C@@]13C)C(=O)OC4)[C@@H]2OC(=O)CN(C)C | -20.1% (active) |
| C[n+]1c2ccccc2c(NC2CCNCC2)c2[nH]c3ccccc3c21 | 7.09% (active) |
| CCOC(Cc1c(N)[nH]c(=S)[nH]c1=O)OCC | 95.5% (inactive) |
| COc1ccc(-c2nn(-c3ccccc3)cc2/C=C2\SC(=S)N(CCc3ccc(O)cc3)C2=O)cc1 | 88.1% (inactive) |
| O=C(Nc1ccc(Cl)cc1Cl)Nc1ccc(-c2cccnc2)cc1N1CCC(CO)CC1 | 27.4% (inactive) |
| N#Cc1c(N2CCOCC2)nc2sc3cc(Cl)ccc3n2c1=N | 78.3% (inactive) |

| Structure (SMILES) | growth |
| --- | --- |
| Cc1cc(C(C)(C)C)cc(C)c1CC1=NCCN1 | 96.7% (inactive) |
| O=C1C2C3C=CC(O3)C2C(=O)N1Nc1ccccc1 (stereo not given) | 109% (inactive) |
| Nc1cc(Cl)c(S(N)(=O)=O)cc1S(N)(=O)=O | 102% (inactive) |
| COc1cc(C(=O)/C=C/c2cccnc2Nc2ccccc2)cc(OC)c1OC | -99.4% (active) |
| CCCCOc1ccc(C(C)(C)c2ccc(OCCCC)cc2)cc1 | 111% (inactive) |
| C=C(C[C@@](O)(C(=O)Oc1ccccc1)C(=O)C1CCCCC1)c1ccccc1 | 96.3% (inactive) |
| Cc1c(C(N)=O)sc2c1c(=O)n(Cc1ccccc1)c1nnc(S(=O)(=O)CC(=O)Nc3ccc(Cl)cc3)n21 | 55.2% (inactive) |
| O=C1NCN(c2ccccc2)C12CCN(CCCC(c1ccc(F)cc1)c1ccc(F)cc1)CC2 | 41.4% (inactive) |
| COc1ccc(Nc2ccnc(NCCCNc3ccnc4cc(Cl)ccc34)n2)cc1 | -98% (active) |
| Cc1cc(CC(=O)O)n(C)c1C(=O)c1ccc(Cl)cc1 | 98.7% (inactive) |
| Nc1ccc(C2=Nc3cccc4cccc(c34)S2)cc1 | 88.9% (inactive) |
| COC(=O)[C@]1(CCSC)N[C@H](c2cn(-c3ccccc3)nc2C)[C@@H]2C(=O)N(c3ccc(C)cc3)C(=O)[C@@H]21 | 115% (inactive) |
| COc1ncc(-c2ccc3nccc(C#CCN4CCN(S(C)(=O)=O)CC4)c3c2)cc1NS(=O)(=O)c1ccc(F)cc1F | -92.3% (active) |
| Nc1nc(N)c([N+](=O)[O-])c(=O)[nH]1 | 102% (inactive) |
| O=C(/C=C/c1cccnc1)NCCCCC1CCCN(C(=O)c2ccccc2)C1 (stereo not given) | 61.7% (inactive) |
| c1cnc2ccc3ncccc3c2c1 | 106% (inactive) |
| O=Nc1ccc(O)c(=O)cc1 | 79.8% (inactive) |
| CCCOc1ccc2c(c1)CC[C@@H]1[C@@H]2CC[C@@]2(C)[C@H]1CC[C@]2(C)O | 92.7% (inactive) |
| COc1cc2c(cc1OC)C1CCN3C(=O)CCC3N1CC2 (stereo not given) | 113% (inactive) |
| C=C(C)[C@H]1CC/C(C)=C/CC[C@]2(C)O[C@H]2CC/C(COC(C)=O)=C\C1=O | 109% (inactive) |
